Screens deposited in PubChem BioAssay by several laboratories.
Hits are enriched below; roughly 2.5% of the tested compounds scored in any of these assays.
GAA850 FXN act = FXN promoter activators, primary screen, cell-based, luciferase luminescence, HEK293 lucGAA850; activation, % at 6 µM; HEK293 lucGAA850 FXN promoter luciferase reporter, 24 h; percent of 10 µM SAHA response; 0.56% of 360,000 active;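 active = activation above the average of all compounds screened plus 3 SD, cutoff fixed separately per campaign, cut at about 7.5% in these data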
EWS-Fli block = EWS/Fli-driven NR0B1 reporter inhibitors, primary screen, A673 cells, NR0B1 luciferase, luminescence, MLPCN library. viability-normalised. inhibition, % at 12.6 µM. AID 651661, 2012. 0.67% of 350,000 active;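 active = mean inhibition of at least 50% after viability correction, with every replicate also passing that limit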;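 note: firefly luciferase signal divided by Alamar Blue viability fluorescence both relative to DMSO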
PAX8 inh HTS = inhibitors of PAX8-driven TPO luciferase reporter, primary screen, RMG-I cells, single concentration; SteadyGlo, 24 h; inhibition, % at 12.6 µM; 1.2% of 360,000 active; AID 652154, 2013;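 active = mean replicate inhibition at least 60% with every replicate also reaching 60%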;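 note: luciferase light reporting Pax8 driven TPO promoter activity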
HIV Env fusion = inhibitors of HIV-1 Env-driven cell-cell fusion, primary screen, HeLa-JRFL effector, CEM21 target cells, luciferase; inhibition, % at 12.3 µM; 1.1% of 360,000 active; AID 651610, 2012;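 active = mean replicate inhibition score of at least 50 and every replicate individually at or above 50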
CFTR F508del cor = F508del CFTR correction, initial screen, CFBE line, single point; CFBE cells, YFP halide quenching; stimulated with forskolin plus potentiator P3; % fluorescence drop versus neutral controls; activity (quench increase), % at 7.58 µM; 0.36% of 350,000 active;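 active = mean added fluorescence quench of at least 8% versus neutral control, with both replicates also reaching 8%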;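 note: cells transiently co-express mutant CFTR-F508del with the halide-sensitive YFP; corrector assay measuring rescue of mutant channel to the surface after 24 h compound exposure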
Each line names hits and unclear results; the compound was inactive in the other large screens; ! = a repeat was not active; [ ] = remark or other dose.

CCOC(=O)c1ccc2nc(NC(C)=O)sc2c1	none
N#C[C@@H]1[C@@H](c2ccc(-c3ccccc3)cc2)[C@@H](CO)N1C(=O)Cc1ccncc1	PAX8 inh HTS 68 (no result: GAA850 FXN act)
COc1cc(C=CC(=O)c2cc(OC)c(OC)c(OC)c2)cc(OC)c1OC	PAX8 inh HTS 96
CC(=O)Oc1cccc(N2C(=O)c3ccccc3C2=O)c1	PAX8 inh HTS 78 (no result: HIV Env fusion)
COc1ccc(S(=O)(=O)Nc2ccc3c(c2)C(=O)N([C@H](C)CO)C[C@@H](C)[C@@H](CN(C)S(=O)(=O)c2ccccc2)O3)cc1	none (no result: GAA850 FXN act)
CCNc1nc2c(c(=O)n(C)c(=O)n2C)n1Cc1ccc(Cl)cc1	HIV Env fusion 60
Cc1ccc(S(=O)(=O)N(C)C)cc1NC(=O)COc1ccccc1C(=O)Nc1ccccc1	HIV Env fusion 74
C[C@H]1CCCCO[C@@H](CN(C)CC2CCCCC2)[C@@H](C)CN([C@@H](C)CO)C(=O)c2cc(NC(=O)Nc3ccc4c(c3)OCO4)ccc2O1	none (no result: GAA850 FXN act)
COc1ccc(NC(=O)N(C)C[C@H]2Oc3ccc(NS(=O)(=O)c4ccc(F)cc4)cc3CC(=O)N([C@@H](C)CO)C[C@H]2C)cc1	none (no result: GAA850 FXN act, PAX8 inh HTS)
CC(C)C#Cc1cnc2c(c1)C(=O)N([C@H](C)CO)C[C@H](C)[C@H](CN(C)C(=O)Nc1cc(F)ccc1F)O2	none (no result: GAA850 FXN act, PAX8 inh HTS)
Cc1noc(C)c1S(=O)(=O)Nc1ccc2c(c1)C(=O)N([C@H](C)CO)C[C@@H](C)[C@@H](CN(C)Cc1ccc(Oc3ccccc3)cc1)O2	EWS-Fli block 67 (no result: GAA850 FXN act, PAX8 inh HTS, HIV Env fusion)
O=P(CCCCCCCCCP(=O)(c1ccccc1)c1ccccc1)(c1ccccc1)c1ccccc1	PAX8 inh HTS 80 (no result: EWS-Fli block, CFTR F508del cor)
O=C(Cc1ccccn1)N1CC(=O)N2[C@H](C1)[C@H](c1ccc(C#CCC3CCCC3)cc1)[C@@H]2CO	none (no result: GAA850 FXN act, HIV Env fusion)
Cc1cccc(C)c1OCCNC(=O)C(=O)NCc1ccco1	EWS-Fli block 56.3
O=C(NCc1ccccc1)c1cc(-c2ccco2)on1	none (no result: PAX8 inh HTS, HIV Env fusion)
CCOC(=O)c1cccc(NC(=O)c2ccc(N(C)C)cc2)c1	EWS-Fli block 75.8 (no result: CFTR F508del cor)
N#CCC(=O)Nc1ccc(C(=O)OCC(=O)C23CC4CC(CC(C4)C2)C3)cc1	none
COc1cc2c3c([nH]c2cc1F)C(=O)NCC3	HIV Env fusion 58.6
CCOC(=O)CCc1ccc(NC(=O)/C=C/c2ccc([N+](=O)[O-])o2)cc1	EWS-Fli block 51
O=CN1CCCN(C(=O)CC2C(=O)NCCN2Cc2cccc(Oc3ccccc3)c2)CC1 (centres undefined)	none
COc1ccc2c(c1)C(=NO)c1cc(OC)ccc1-2	none (no result: EWS-Fli block, CFTR F508del cor)
C=CC[C@H](CC(=O)N(CCO)Cc1ccccc1)C(=O)N[C@H](COC(=O)[C@H](CC=C)CC(=O)OC(C)(C)C)Cc1ccccc1	none
Clc1ccccc1CN(Cc1ccccc1)C(c1cccs1)c1nnnn1C1CCCC1 (centres undefined)	HIV Env fusion 83 (no result: EWS-Fli block, CFTR F508del cor)
C[C@@H]1CN([C@@H](C)CO)C(=O)c2cc(NS(C)(=O)=O)ccc2O[C@@H](C)CCCCO[C@@H]1CN(C)C(=O)NC1CCCCC1	none (no result: GAA850 FXN act)
CCN(CC)S(=O)(=O)c1cccc(NC(=O)Nc2cccc(C(F)(F)F)c2)c1	PAX8 inh HTS 102.0, HIV Env fusion 118.5 (no result: EWS-Fli block, CFTR F508del cor)
CCOc1cc(/C=C2\COc3ccccc3C2=O)cc(Br)c1OCC(=O)N(C)C	EWS-Fli block 63.1
C[C@H]1CN([C@@H](C)CO)C(=O)Cc2cc(NC(=O)Nc3ccc(F)cc3)ccc2O[C@@H]1CN(C)Cc1ccc(C(=O)Nc2ccccc2N)cc1	none (no result: GAA850 FXN act, HIV Env fusion)
COc1ccc(-c2nnc(Nc3nc4c(OC)cccc4s3)o2)cc1	HIV Env fusion 72 (no result: EWS-Fli block, PAX8 inh HTS, CFTR F508del cor)
COc1cccc(NC(=O)Cc2ccccc2)c1	none
CC(C)C#Cc1ccc2c(c1)O[C@@H](CN(C)C(=O)C1CCCCC1)[C@H](C)CN([C@@H](C)CO)S2(=O)=O	none (no result: GAA850 FXN act, PAX8 inh HTS)
